Activity calls are given as the source filed them. Rule for the calls: active = hit-call score of the fitted dose curve at least 0.9, where 1 is the maximum; inactive = score below 0.9.

Read-out in this assay: Glutamate-cysteine ligase catalytic (GCLC), GCLC (gene 2729)
Briefly: LTEA_HepaRG_GCLC: Life Technologies and Expression Analysis (LTEA) Assay for Glutamate-cysteine ligase catalytic (GCLC) using HepaRG (AID 2283498). Particulars: mRNA level, 48 h; actives raise or lower the signal. As to the method: LTEA_HepaRG is a cell based, multiplexed-readout assay that uses HepaRG, a human liver cell line, with measurements taken at 48 hours after chemical dosing on a 96-well plate.LTEA_HepaRG_GCLC is one of 102 assay component(s) measured in the LTEA HepaRG cell culture assay. It is a marker of Oxidative Stress.Data from the assay component LTEA_HepaRG_GCLC was analyzed into 1 endpoint. This assay endpoint, LTEA_HepaRG_GCLC, was analyzed with bidirectional fitting relative to DMSO as the negative control and baseline of activity. Using a type of inducible reporter, measures of mRNA induction for gain or loss-of-signal activity can be used to understand regulation of transcription factor activity. To generalize the intended target to other relatable targets, this assay endpoint is annotated to the ligase intended target family, where the subfamily is C-N ligase.
A total of 1060 chemcials from the ToxCast library were tested in eight-point concentration-response experiments. Cell culture and cytotoxicity assays were conducted at Thermo Fisher Scientific's Custom Services facility (Madison, WI). A single lot of human HepaRG cells (Thermo Fisher Scientific, Frederick, MD) was used for the cell culture experiments. 96-well format collagen type I coated plates of human HepaRG cells were prepared using established methods. Briefly, cryopreserved HepaRG cells were thawed, plated at a density of approximately 100,000 cells/well in HepaRG Thaw, Plate, and General Purpose media (HPRG770, Thermo Fisher Scientific), and incubated for 48 hours. 0.5% DMSO was selected as vehicle control to balance the requisite need of DMSO in HepaRG cultures to maintain differentiation (for example, baseline metabolism, proportions of hepatocytes vs. cholangiocytes), while enabling further hepatic receptor pathway activation (for example, PXR and CAR) in response to chemical exposure. 48 hours after plating, the culture medium was replaced with HepaRG Serum-Free Incudtion Media. Cells were exposed to each test chemical in duplicate and maintained in CO2 incubators for another 48 hours. Chemical plates were thawed to room temperature and 200x concentrations of treatment groups were prepared. 8-point conentration-reponse curves were made with the highest exposure at 100 uM, followed by half-log dilutions, all in 0.5% DMSO. Each test plate contained variouse controls, induction positive controls (1mM phenobarbital), cytotoxicity positive controls ([…] aflatoxin B1), vehicle controls (0.5% DMSO), and total lysis controls (0.5% DMSO). Cell morphology images were taken using an Essen IncuCyte FLR automated microscope, with six 96-well plates imaged in about 24 minutes. Images were captured and exported and JPEG files. Spent culture media was transfered to black-well plates for the LDH assay, and remaining media was sorted at -80 C for later use. Cells were treated with RLT buffer and frozen until shipped for gene expression analysis. Total RNA was isolated from the cell suspension in 75 uL of Buffer RLT (Qiagen, Germantown, MD 20874) by Quintiles/Expression Analysis (Durham, NC) using a custom isolation procedure. Total RNA from each plate well was transferred to a preamplification plate. Fluidigm's 96.96 Dynamic ArrayTM (Fluidigm, Amsterdam, the Netherlands) technology was used for gene expression analyses by quantitative reverse transcription polymerase chain reaction (qRT-PCR, performed by Quintiles/Expression Analysis, Durham, NC)89. Standard TaqManTM Assays (Applied Biosystems/ThermoFisher Scientific, Foster City, CA) were used to assess the expression of 93 genes selected based on their selectivity and sensitivity to important hepatic receptors known to be modulated by environmental chemicals; importance in human hepatocyte functionality; and hepatotoxicity. […]
For the compound `CCCCCCOC(=O)CC(CC(=O)OCCCCCC)(OC(=O)CCC)C(=O)OCCCCCC`, the compound was called inactive.

In the case of `CCCCC(CC)C(=O)OCCOCCOCCOC(=O)C(CC)CCCC` (stereo not given), the outcome was inactive.

`CCCC(CCC)C(=O)O`: the compound was classed as inactive.

Turning to `CCN(CC)C(=S)SSC(=S)N(CC)CC`, the compound was called inactive.

For the compound `c1ccc2c(c1)-c1cccc3c1c-2cc1ccccc13`, the outcome was inactive.

Turning to `c1ccc2cc3ccccc3cc2c1`, the compound was classed as inactive.

In the case of `OCC(CO)(CO)CO`, the compound was classed as inactive.

Consider `OC[C@H]1O[C@@](CO)(O[C@H]2O[C@H](CO)[C@@H](O)[C@H](O)[C@H]2O)[C@@H](O)[C@@H]1O`, for which the outcome was inactive.

As for `CC(C)c1nnc2ccc(-c3ocnc3-c3cc(F)ccc3F)cn12`, the call was inactive.

Consider `OC(CCl)CCl`, for which the result was inactive.

In the case of `CNC(C)=O`, the compound was classed as inactive.

`Cc1ccc(S(=O)(=O)NC(=O)NN2CCCCCC2)cc1`: the call was inactive.

For `OC[C@H]1O[C@@H]2O[C@H]3[C@H](O)[C@@H](O)[C@@H](O[C@H]4[C@H](O)[C@@H](O)[C@@H](O[C@H]5[C@H](O)[C@@H](O)[C@@H](O[C@H]6[C@H](O)[C@@H](O)[C@@H](O[C@H]7[C@H](O)[C@@H](O)[C@@H](O[C@H]1[C@H](O)[C@H]2O)O[C@@H]7CO)O[C@@H]6CO)O[C@@H]5CO)O[C@@H]4CO)O[C@@H]3CO`, the outcome was inactive.

Take `CCCCCCCC/C=C\CCCCCCCC(=O)OC[C@@H](O)[C@H]1OC[C@H](O)[C@H]1O`: the compound was called inactive.

As to `CCCc1ccccc1`, the result was inactive.

For `O=c1[nH]cnc2c1ncn2[C@H]1CC[C@@H](CO)O1`, the compound was classed as inactive.

As to `c1ccc(C(O[C@@H]2CCCN(CCc3ccc4c(c3)OCO4)C2)c2ccccc2)cc1`, the outcome was inactive.

For `NC(=O)NN=Cc1ccc([N+](=O)[O-])o1`, the compound was classed as inactive.

Consider `OCCOCCOCCO`, for which the call was inactive.

As to `Cn1c(=O)c2[nH]cnc2n(C)c1=O`, the compound was called inactive.

Regarding `Cc1nc(-c2ccccn2)ncc1C(=O)Nn1cc(C)c2cc(F)ccc21`, the compound was classed as inactive.

Turning to `O=C(O)c1cccc(C[C@@H]2COc3ccc(OCc4nc5cc(F)ccc5s4)cc3[C@@H]2O)c1`, the result was inactive.

On to `CC1(C)C(=O)N(Cl)C(=O)N1Cl`, for which the outcome was inactive.

`NC(=O)N1c2ccccc2C=Cc2ccccc21`: the compound was called inactive.

Take `c1ccc2ncccc2c1`: the result was inactive.

For the compound `O=S(=O)(O)c1ccc(N=Nc2c(O)ccc3cc(S(=O)(=O)O)ccc23)cc1`, the call was inactive.

Regarding `OC(Cn1cncn1)(Cn1cncn1)c1ccc(F)cc1F`, the compound was classed as inactive.

Consider `OCCNCCO`, for which the outcome was inactive.

Turning to `O=C(O)c1cccc(C(=O)O)c1`, the outcome was inactive.

On to `CCCCCCCCCC`, for which the outcome was inactive.

As for `CC(C)C(=O)Nc1ccc([N+](=O)[O-])c(C(F)(F)F)c1`, the outcome was inactive.

Consider `CCCCCCCCN(C)C`, for which the call was inactive.

`CCc1cccc(CC)c1N`: the result was inactive.

In the case of `NNC(=O)c1ccncc1`, the compound was classed as inactive.

As for `CC(C)CCCCCCOC(=O)C1CCCCC1C(=O)OCCCCCCC(C)C` (stereo not given), the compound was called inactive.

Turning to `CCOc1ccc2[nH]cc(C(=O)NCc3ccccc3)c(=O)c2n1`, the outcome was inactive.

`Cc1ncc([C@@H](CCCCCCc2ccc3c(n2)NCCC3)CC(=O)O)cn1`: the result was inactive.

With `CCCCCCCCCCCCCCO`, the compound was classed as inactive.

For the compound `C[C@@H](Oc1ccc(CNC(=O)c2cccnc2Oc2ccc3c(c2)OCO3)c(F)c1)C(=O)O`, the compound was called inactive.

Turning to `Nc1ccn([C@@H]2O[C@H](CO)[C@@H](O)[C@@H]2O)c(=O)n1`, the call was inactive.
